PubChem BioAssay AID1490 (National Center for Advancing Translational Sciences (NCATS), 2009)
Values joined by “and” are separate entries in the source; they are usually repeats but may differ in a detail not shown here. Identical values can stand only once. Out of some 310,000 compounds screened, about 11,000 (3.5%) were called active. Roughly 4% stayed inconclusive and do not appear here. Calls follow the shape of the dose curve; as a rule, active = well fitted inhibition curve with a large enough effect; inconclusive = small, poorly fitted or top-dose-only effect, or another doubt; inactive = no such curve, though single readings can be large or run the other way. This excerpt belongs to a sample that is enriched for actives. Non-standard residues stand in square brackets, D forms with d. Residues, ends and D or L forms follow the SMILES beside them. ξ: configuration not given here. *: point of attachment. Cbz = O=C(OCc1ccccc1)*; ξL = CC(C)CC(N)C(=O)O; ξP = O=C(O)C1CCCN1

target: 4'-phosphopantetheinyl transferase ffp (Bacillus subtilis) (UniProt Q9F4F7); experiment: qHTS Assay for Inhibitors of Bacillus subtilis Sfp phosphopantetheinyl transferase (PPTase); conditions: Biochemical Sfp PPTase activity;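 also: the enzyme is Sfp with the accession as filed and its product quenches rhodamine fluorescence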;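 as to Largest response in the series, negative = inhibition: 0% = enzyme reaction without inhibitor and -100% = no enzyme wells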
Excerpt: Assay Submitter: Michael Burkart, University of California, San Diego
Screening Center PI: Austin, C.P.
Screening Center: NIH Chemical Genomics Center [NCGC]
The covalent attachment of a phosphopantetheinyl (4'-PP) arm to a variety of synthases and other proteins is a key posttranslational protein modification. The 4'-PP is installed on the proteins post-translationally from coenzyme A (CoA) on a conserved serine residue by action of phosphopantetheinyl transferase (PPTase) enzymes. Phosphopantetheinylation is essential for synthase activity, and removal of the PPTase gene precludes natural product synthesis in microorganisms, or in the case of fatty acid biosynthesis, renders the organism unviable. PPTase enzymes belong to a distinct structural superfamily. Within bacteria, these enzymes are grouped into two classes based upon primary structure, the AcpS-Type and Sfp-Type PPTases.
Sfp-type PPTases, corresponding to an activator of surfactin production in Bacillus subtilis, are responsible for modifying type I polyketide and nonribosomal peptide synthases of prokaryotes. Sfp-type PPTases are responsible for the activation of a variety of pathogen-associated virulence factors. Among these compounds are toxins such as mycolactone from Mycobacterium ulcerans, siderophores such as vibriobactin from Vibrio cholerae or mycobactin from Mycobacterium tuberculosis, as well as the mycolic acids which form the waxy cell wall of Mycobacteria. The biosyntheses of these natural products are considered attractive targets for drug design.
In search of small molecule Sfp-PPTase inhibitors, a fluorescence quenching assay was developed for detection of Bacillus subtilis Sfp-PPTase enzymatic activity in a miniaturized high-throughput format. The consensus ybbr acceptor peptide […] was N-terminally labeled with Black Hole Quencher-2 (BHQ-2) and used in combination with rhodamine-labeled coenzyme A as a co-substrate.
Inhibition of Sfp-PPTase was detected by recording the fluorescence intensity change over a 30-minute reaction period at a 525 nm excitation and 598 nm emission. Reagents were supplied by Michael Burkart and Timothy Foley, University of California at San Diego.
This BioAssay deposition is for validation of the developed Sfp-PPtase assay.
Assay Buffer: 50 mM Hepes-Na pH 7.6, 10 mM MgCl2, 0.01% Nonidet P-40, and 0.01% BSA.
3 uL of Sfp-PPTase enzyme (final concentration 15 nM) and 1 uL of substrate mixture (final concentration for rhodamine-CoA and BHQ-2-YbbR 5 uM and 12.5 uM, respectively) dispensed in columns 1, 2, 5 - 48. Columns 1 and 2 used to generate neutral control (uninhibited reaction)
Three uL of reagents, consisting of buffer (in columns 3 and 4 as negative control) and Sfp-PPTase (in columns 1, 2, 5 - 48) were dispensed into 1,536-well Greiner black solid bottom plate. Compounds (23 nL) were transferred via Kalypsys pintool equipped with 1,536-pin array. The plate was incubated for 15 min at room temperature, followed by the addition of 1 uL substrate to start the reaction. The plate was then centrifuged at 1000 rpm for 15 seconds, and the fluorescence intensity recorded on a ViewLux High-throughput CCD imager (Perkin-Elmer) using standard BODIPY optics (525 nm excitation and 598 nm emission). The plate was then incubated for 30 minutes, and a second read on the ViewLux was performed. The fluorescence intensity difference over the 30-minute period was used to calculate the respective reaction rate for each well.
Potency is read from the fitted curve at half-maximal effect.

Largest response in the series, negative = inhibition, inactive:
O=C(COc1ccccc1)Nc1ccc(C(=O)N2CCCC2)cc1 22.7%
CCN(CC)S(=O)(=O)c1ccc(N2CCN(C)CC2)c(NC(=O)Nc2ccccc2F)c1 9.85%
CC1CCN(c2ccc([N+](=O)[O-])cc2C(N)=O)CC1 9.05%
COc1ccc(NC(=O)C2C3CCC(O3)C2C(=O)O)cc1OC (stereo not drawn) -8.26%
S=c1[nH]nc(-c2ccco2)n1/N=C/c1ccc(Br)s1 -25.9%
CCn1c2ccc(F)cc2c2nnc(SCCN3CCOCC3)nc21 -2.54%
CCc1ccc(NC(=O)N2CCN(c3ccccc3)CC2)cc1 3.63%
Cc1cc(O)c(C2(O)C(=O)Nc3ccccc32)cc1C (stereo not drawn) 0.726%
c1cnc(N2CCN(c3ccc4ccccc4n3)CC2)nc1 -3.4%
COC(=O)C(NS(=O)(=O)c1ccc(F)cc1)c1ccccc1 (stereo not drawn) 16.1%
C=C1C(=O)C23C(O)C1CCC2[C@]12COC3(O)C(O)C1C(C)(C)CC[C@H]2O (stereo partly drawn) -81.1%
CC(C)[C@@H](OCc1ccccc1)[C@H](C)/C=N\OC[C@@H](C)[C@H](OCc1ccccc1)C(C)C 6.88%
C=CCNC(=O)c1ccccc1SCc1c(C)noc1C -6.81%
Cc1ccc(C(=O)N/C(=C\c2ccc(F)cc2)C(=O)NCCN2CCOCC2)cc1 8.47%
c1ccc(Cc2nn3c(Cn4cnc5ccccc54)nnc3s2)cc1 -63.8%
CN(CC(=O)NCc1ccncc1)S(=O)(=O)c1ccc(Br)cc1 13.4%
COc1ccc2[nH]c(C(=O)N3CCN(C)CC3)c(C)c2c1 10.8%
COc1ccc(/C=C2\SC(=S)N(CCC(=O)Nc3ccccn3)C2=O)cc1OC 11%
O=C(NCCCO)c1cc2c([nH]c3ccccc32)c(-c2ccc(F)cc2)n1 -19.4%
COc1ccc(S(=O)(=O)N2CCC(C(=O)N3CCCC3)CC2)cc1C 9.47%
COc1ccc(C)cc1N(CC(=O)NC(C)c1ccccc1)S(C)(=O)=O (stereo not drawn) 4.53%
CCN(CC(=O)Nc1ccc(C)c(S(=O)(=O)N(C)C)c1)Cc1ccccc1 -18.4%
O=C(O)c1ccc2c(c1)C(=O)N(NC(=O)c1ccc(O)cc1)C2=O 1.07%
O=C1/C(=C\c2ccsc2)NC(=S)N1c1ccccc1 4.5%
O=C(NC1CCCC1)C(c1ccco1)N(C(=O)c1ccco1)c1ccc(F)cc1 (stereo not drawn) 20.8%
COc1cccc(NC(=O)CN(C)C(=O)c2ccccc2CCc2ccccc2)c1 4.61%
COc1ccc2c3c1OC1CC(O)C=C[C@@]31CCN(C)C2 (stereo partly drawn) 17%
C/C(=N/NC(=O)CSc1ccccn1)c1ccc([N+](=O)[O-])cc1 0.345%
Cc1c(C(=O)N(C)CCc2cnn(C)c2)oc2c(F)cccc12 4.37%
CC(C)CC(NC(=O)C1CCCN1C(=O)[C@@H](C)NC(=O)OCc1ccccc1)C(=O)NCC(N)=O (stereo partly drawn) (Cbz-[dA][ξP][ξL]G-NH2) 4.6%
S=C(NCCc1ccccc1)Nc1ccccc1 -0.65%
Brc1ccccc1/C=N/Nc1nc2ccccc2o1 -1.43%
O=C(CN(C(=O)c1csnn1)c1cccc(Cl)c1)NC1CCCC1 5.89%
COC(=O)c1sc(N2CCN(Cc3ccccc3)CC2)nc1N -0.821%
O=c1[nH]c(SCc2ccccc2)nnc1-c1ccccc1 15.9%
COc1ccccc1C(=O)Nn1cnnc1 6.61%
CCOC(=O)c1c(NC(=O)/C=C/c2ccco2)sc(C)c1C -8.04%
CCN(CC)C(=O)COc1coc(CN2CCN(Cc3ccccc3)CC2)cc1=O 12.6%
O=C(CSc1ncccn1)NCCc1ccccc1 18.5%
NS(=O)(=O)c1ccc(CCNC(=O)c2nc(CS(=O)(=O)c3ccc(Cl)cc3)no2)cc1 13.4%
COc1ccc(CCNC(=O)c2nnc(CS(=O)(=O)c3ccccc3)o2)cc1OC 9.29%
O=C(C1CCC1)N1CCN(c2ccccc2)CC1 17.5%
O=[N+]([O-])c1cccc(/C=N/Nc2ncc(Br)cn2)c1 16.8%
CCC(c1nnnn1C1CCCC1)N(Cc1cccs1)Cc1cc2cccc(C)c2[nH]c1=O (stereo not drawn) 9.11%
O=C(Cc1ccc(F)cc1)N/N=C/c1ccc2c(c1)OCO2 18.6%
CC(=O)Nc1ccc(NC(=O)CC2CCCC2)cc1 1.03%
O=C(C1CC(=O)N(c2ccc(Br)cc2)C1)N1CCCC1 (stereo not drawn) 5.88%
COC(=O)c1c(NC(=O)c2cccs2)sc2c1CCCC2 6.07%
S=C(NCCc1ccccc1)N1CCCCC1 5.57%
COc1cc(C=O)c(Br)cc1OCC(=O)NCc1ccccc1 11.5%
COc1ccc(/C(O)=C2/C(=O)C(=O)N(CCCN(C)C)C2c2ccccc2)cc1OC (stereo not drawn) 6.96%
CCOc1ccc(C(=O)COC(=O)c2ccc(-n3cnnn3)cc2)cc1 8.76%
NC(=O)C1CCN(CC(O)CSc2ccc(F)cc2)CC1 (stereo not drawn) 0.977%
CCN(CC)CCCNC(=O)c1c(O)c2cc(F)cc3c2n(c1=O)C(C)CC3 (stereo not drawn) 2.11%
Cc1ccccc1NC(=O)C1CCCN(C(=O)NCc2ccccc2)C1 (stereo not drawn) -0.998%
Cc1cc(=O)[nH]c(Nc2cccc(Br)c2)n1 -3.95%
Cc1ccc(-c2c3c(=O)n(C)c(=O)n(C)c3cn2-n2cnnc2)cc1 12.6%
COc1cc(CNC2CCCC2)c(Br)cc1OCc1ccccc1 9.9%
CCOC(=O)N1CCC(NC(=O)c2ccc3nc(N4CCOCC4)sc3c2)CC1 6.95%
Cc1cc(=O)cc(C)[nH]1 15%
N#Cc1cccc(-c2ccc3ncnc(NCc4cccs4)c3c2)c1 -14.8%
COC(=O)c1ccc(OCC(=O)NC(C)(C)C)cc1 -10.7%
CCc1nc2ccc(C(=O)N3CCN(c4cccc(Cl)c4)CC3)cc2nc1CC -10.1%
CCC(C(=O)NCCC(C)C)N(Cc1ccccc1Cl)C(=O)c1snc(C(N)=O)c1N (stereo not drawn) 7.3%
CN(C(=O)COC(=O)c1nc(Cl)ccc1Cl)C1CCS(=O)(=O)C1 (stereo not drawn) 11%
CSc1ccccc1N1CCN(CCCCCC(=O)NC2CCCc3ccccc32)CC1 (stereo not drawn) -7.93%
Cc1cccc(C(=O)NCC(=O)OCC(=O)N2CC3(C)CC2CC(C)(C)C3)c1 (stereo not drawn) -0.692%
O=C(N/N=C/c1cc(Cl)cc([N+](=O)[O-])c1O)C(O)(c1ccccc1)c1ccccc1 -0.479%
CCOC(=O)C1(Cc2cccc(OC)c2)CCN(Cc2csc(C(C)=O)c2)CC1 5.75%
C=CCOc1cccc(CNCc2cccnc2)c1 -13.5%
Cn1nccc1C(=O)NC1CCCc2c1cnn2-c1ccc(F)cc1F (stereo not drawn) 12.2%

Potency, active:
NCCCC[C@@H]1NC(=O)[C@H](CCC(=O)O)NC(=O)c2cc([N+](=O)[O-])cc(I)c2NCC[C@@H](C(N)=O)NC1=O 31.6 µM
COc1ccc(C(=O)NNC(=O)c2cnccn2)cc1[N+](=O)[O-] 44.7 µM
Cn1c(-c2ccco2)nc2cc3ccccc3cc21 56.2 µM
C=CC(=O)c1ccc2ccccc2c1 3.55 µM and 31.6 µM
CCc1c(C)sc(NC(=O)c2cccs2)c1C(N)=O 14.1 µM
CC1CCN(C(=S)c2cccc(O)c2)CC1 25.1 µM
Cc1nc(C)c(-c2csc(NCCc3ccccc3)n2)s1 50.1 µM
O=S(=O)(Nc1ccc2nc(-c3ccco3)[nH]c2c1)c1ccccc1 28.2 µM
COCCNC(=O)Nc1ccc2nc(-c3ccco3)c(-c3ccco3)nc2c1 4.47 µM
CCOC(=O)C(Sc1ncc(C#N)c(N)n1)C(C)C (stereo not drawn) 56.2 µM
CSc1n[nH]c(=S)n1N 44.7 µM
CCN1CCN(CCNC(=O)c2ccc(/C=C3/Sc4ccccc4N(Cc4cccc(C)c4)C3=O)cc2)CC1 39.8 µM
Cc1cc(C)nc(S/C=C/C(=O)c2ccccc2)n1 20 µM
O=C(NNc1ccccn1)c1ccc(Cl)nc1 56.2 µM
O=C1Nc2ccccc2C12Nc1ccccc1S2 (stereo not drawn) 20 µM
O=C(O)CC/C(=C\c1cc2c(cc1Br)OCO2)c1nc2ccccc2s1 50.1 µM
c1ccc(-c2nc(NCc3ccco3)c3ccccc3n2)cc1 11.2 µM
